Results filed as inconclusive are left out. The source made the active and inactive calls. The calls were made as follows: active = hit-call score of the fitted dose curve at least 0.9, where 1 is the maximum; inconclusive = response in the unintended direction; inactive = score below 0.9.

For assay [1], the target named is human Epidermal Growth Factor Receptor (EGFR), EGFR (gene 1956) (UniProt P00533). Kind of assay: NVS_ENZ_hEGFR: NovaScreen (NVS) Enzymatic Assay for human Epidermal Growth Factor Receptor (EGFR) (AID 2283151). An outline of the steps: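 Cell-free kinase assay, fluorescence plus electrophoretic mobility shift separating substrate and product, read 1 hour after dosing; loss of signal vs DMSO. Duplicate screen at 25 uM, then concentration-response to 50 uM.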
human Epidermal Growth Factor Receptor (EGFR), EGFR (gene 1956), sequence (P00533 whole entry, looked up): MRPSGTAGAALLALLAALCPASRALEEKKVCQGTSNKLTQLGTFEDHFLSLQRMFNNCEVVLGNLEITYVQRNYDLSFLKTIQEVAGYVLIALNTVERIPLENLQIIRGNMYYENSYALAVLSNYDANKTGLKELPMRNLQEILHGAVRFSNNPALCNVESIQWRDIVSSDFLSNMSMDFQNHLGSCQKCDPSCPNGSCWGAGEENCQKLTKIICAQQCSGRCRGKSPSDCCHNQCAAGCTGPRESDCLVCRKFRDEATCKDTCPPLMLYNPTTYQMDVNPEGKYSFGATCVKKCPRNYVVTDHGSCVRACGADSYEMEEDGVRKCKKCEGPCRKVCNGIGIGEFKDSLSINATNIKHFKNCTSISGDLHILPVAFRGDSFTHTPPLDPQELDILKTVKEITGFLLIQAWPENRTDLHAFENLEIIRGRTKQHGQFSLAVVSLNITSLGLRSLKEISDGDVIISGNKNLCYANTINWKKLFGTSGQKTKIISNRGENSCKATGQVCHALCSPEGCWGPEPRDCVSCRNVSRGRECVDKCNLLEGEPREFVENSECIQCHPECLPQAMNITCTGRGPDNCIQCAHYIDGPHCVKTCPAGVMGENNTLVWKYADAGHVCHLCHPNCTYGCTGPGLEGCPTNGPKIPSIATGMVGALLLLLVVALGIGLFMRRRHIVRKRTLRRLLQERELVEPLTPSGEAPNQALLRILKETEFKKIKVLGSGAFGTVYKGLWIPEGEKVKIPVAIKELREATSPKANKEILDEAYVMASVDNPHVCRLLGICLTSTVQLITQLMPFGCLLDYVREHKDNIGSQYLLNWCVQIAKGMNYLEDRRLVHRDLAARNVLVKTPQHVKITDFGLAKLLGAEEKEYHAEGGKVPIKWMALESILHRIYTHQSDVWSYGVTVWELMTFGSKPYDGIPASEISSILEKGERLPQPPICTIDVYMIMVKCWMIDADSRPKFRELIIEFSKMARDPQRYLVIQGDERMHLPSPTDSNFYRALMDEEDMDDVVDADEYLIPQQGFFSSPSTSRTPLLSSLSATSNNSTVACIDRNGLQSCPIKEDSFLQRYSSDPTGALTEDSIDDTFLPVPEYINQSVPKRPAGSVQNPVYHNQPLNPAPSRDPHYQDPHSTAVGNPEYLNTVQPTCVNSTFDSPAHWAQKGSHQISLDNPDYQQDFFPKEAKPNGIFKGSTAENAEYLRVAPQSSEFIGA

Assay [2] has as its target human Fibroblast Growth Factor Receptor 1 (FGFR1), FGFR1 (gene 2260) (UniProt P11362). Kind of assay: NVS_ENZ_hFGFR1: NovaScreen (NVS) Enzymatic Assay for human Fibroblast Growth Factor Receptor 1 (FGFR1) (AID 2283159).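 Also: hits lower the signal so potencies describe inhibitors of the kinase.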 An outline of the steps: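 Cell-free recombinant kinase with fluorescent substrate, product separated by electrophoretic mobility shift; read 1 hour after dosing, loss of signal relative to DMSO. Initial screen in duplicate at 25 uM, actives followed in concentration series.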

Assay [3] concerns the target Histone deacetylase 3 (Homo sapiens) (UniProt O15379). Kind of assay: NVS_ENZ_hHDAC3: NovaScreen (NVS) Enzymatic Assay for human Histone Deacetylase 3 (HDAC3) (AID 2283163). An outline of the steps: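 Cell-free enzyme format: loss of fluorescent product after mobility-shift separation, 1 h incubation, recombinant human HDAC3. Single 25 uM duplicate screen first, then concentration series to a 50 uM top for hits; DMSO as baseline.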

Assay [4] concerns the target human Ephrin type-B Receptor 2 (EphB2), EPHB2 (gene 2048) (UniProt P29323). Description: NVS_ENZ_hEphB2: NovaScreen (NVS) Enzymatic Assay for human Ephrin type-B Receptor 2 (EphB2) (AID 2283156). As to the method:
NVS_ENZ_hEphB2 is a biochemical, single-readout assay that uses extracted gene-proteins in a cell-free assay. Measurements were taken 1 hour after chemical dosing in a 384-well plate.NVS_ENZ_hEphB2 is one of one assay component(s) measured or calculated from the NVS_ENZ_hEphB2 assay. It is designed to make measurements of enzyme activity, a form of enzyme reporter, as detected with fluorescence intensity signals by Fluorescence and electrophoretic mobility shift technology.Data from the assay component NVS_ENZ_hEphB2 was analyzed into 1 assay endpoint. This assay endpoint, NVS_ENZ_hEphB2, was analyzed in the positive analysis fitting direction relative to DMSO as the negative control and baseline of activity. Using a type of enzyme reporter, loss-of-signal activity can be used to understand changes in the enzymatic activity as they relate to the gene EPHB2. Furthermore, this assay endpoint can be referred to as a primary readout, because this assay has produced multiple assay endpoints where this one serves a enzymatic activity function. To generalize the intended target to other relatable targets, this assay endpoint is annotated to the kinase intended target family, where the subfamily is receptor tyrosine kinase. […]

Assay [5] concerns the target human FYN Proto-Oncogene, Src family Tyrosine Kinase (Fyn), FYN (gene 2534) (UniProt P06241). Kind of assay: NVS_ENZ_hFyn: NovaScreen (NVS) Enzymatic Assay for human FYN Proto-Oncogene, Src family Tyrosine Kinase (Fyn) (AID 2283161). An outline of the steps: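 Cell-free kinase activity read by fluorescence after mobility-shift separation of substrate and product, 1 h post-dose. Initial single concentration 25 uM in duplicate, then concentration-response follow-up; DMSO baseline.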

Histone deacetylase 3 (Homo sapiens), sequence (O15379 whole entry, looked up): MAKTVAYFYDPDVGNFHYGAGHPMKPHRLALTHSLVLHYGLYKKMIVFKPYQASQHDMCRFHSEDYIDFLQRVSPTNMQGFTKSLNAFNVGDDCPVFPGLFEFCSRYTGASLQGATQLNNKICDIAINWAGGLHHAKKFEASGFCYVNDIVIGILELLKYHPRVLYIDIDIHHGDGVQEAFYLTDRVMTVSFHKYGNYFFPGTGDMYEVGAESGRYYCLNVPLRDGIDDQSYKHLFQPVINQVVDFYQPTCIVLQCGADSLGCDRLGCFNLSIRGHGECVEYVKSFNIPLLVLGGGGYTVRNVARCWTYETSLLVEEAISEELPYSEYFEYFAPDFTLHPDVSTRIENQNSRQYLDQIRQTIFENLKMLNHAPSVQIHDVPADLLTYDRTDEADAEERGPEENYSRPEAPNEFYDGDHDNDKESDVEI
human Ephrin type-B Receptor 2 (EphB2), EPHB2 (gene 2048), sequence (P29323 whole entry, looked up): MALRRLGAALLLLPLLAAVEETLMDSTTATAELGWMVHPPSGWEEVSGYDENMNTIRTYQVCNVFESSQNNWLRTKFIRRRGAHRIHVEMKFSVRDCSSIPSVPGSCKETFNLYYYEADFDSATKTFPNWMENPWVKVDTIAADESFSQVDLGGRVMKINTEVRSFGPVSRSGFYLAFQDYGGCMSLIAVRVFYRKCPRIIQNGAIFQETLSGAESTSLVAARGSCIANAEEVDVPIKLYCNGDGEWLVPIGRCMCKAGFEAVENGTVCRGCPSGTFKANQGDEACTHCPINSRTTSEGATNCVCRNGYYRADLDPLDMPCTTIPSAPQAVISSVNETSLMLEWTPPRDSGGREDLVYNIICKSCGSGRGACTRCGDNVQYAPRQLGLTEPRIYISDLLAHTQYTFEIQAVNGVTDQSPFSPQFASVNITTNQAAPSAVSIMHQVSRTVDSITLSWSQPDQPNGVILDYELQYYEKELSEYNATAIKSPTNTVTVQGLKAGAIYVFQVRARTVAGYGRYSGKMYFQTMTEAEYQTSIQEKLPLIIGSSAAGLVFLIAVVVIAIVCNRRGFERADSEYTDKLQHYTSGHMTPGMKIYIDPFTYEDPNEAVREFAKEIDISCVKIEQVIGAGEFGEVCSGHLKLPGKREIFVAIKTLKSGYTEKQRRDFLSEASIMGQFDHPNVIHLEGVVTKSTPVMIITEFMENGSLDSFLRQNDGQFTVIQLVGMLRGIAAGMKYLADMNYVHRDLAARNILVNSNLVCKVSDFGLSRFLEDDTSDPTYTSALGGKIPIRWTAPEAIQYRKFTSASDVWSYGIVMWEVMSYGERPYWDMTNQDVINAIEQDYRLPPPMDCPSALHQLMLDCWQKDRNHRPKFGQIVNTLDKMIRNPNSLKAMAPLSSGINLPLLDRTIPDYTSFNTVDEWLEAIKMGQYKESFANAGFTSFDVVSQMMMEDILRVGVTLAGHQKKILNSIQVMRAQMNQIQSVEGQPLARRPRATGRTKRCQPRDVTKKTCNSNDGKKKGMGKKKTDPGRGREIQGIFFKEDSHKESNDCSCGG
human FYN Proto-Oncogene, Src family Tyrosine Kinase (Fyn), FYN (gene 2534), sequence (P06241 whole entry, looked up): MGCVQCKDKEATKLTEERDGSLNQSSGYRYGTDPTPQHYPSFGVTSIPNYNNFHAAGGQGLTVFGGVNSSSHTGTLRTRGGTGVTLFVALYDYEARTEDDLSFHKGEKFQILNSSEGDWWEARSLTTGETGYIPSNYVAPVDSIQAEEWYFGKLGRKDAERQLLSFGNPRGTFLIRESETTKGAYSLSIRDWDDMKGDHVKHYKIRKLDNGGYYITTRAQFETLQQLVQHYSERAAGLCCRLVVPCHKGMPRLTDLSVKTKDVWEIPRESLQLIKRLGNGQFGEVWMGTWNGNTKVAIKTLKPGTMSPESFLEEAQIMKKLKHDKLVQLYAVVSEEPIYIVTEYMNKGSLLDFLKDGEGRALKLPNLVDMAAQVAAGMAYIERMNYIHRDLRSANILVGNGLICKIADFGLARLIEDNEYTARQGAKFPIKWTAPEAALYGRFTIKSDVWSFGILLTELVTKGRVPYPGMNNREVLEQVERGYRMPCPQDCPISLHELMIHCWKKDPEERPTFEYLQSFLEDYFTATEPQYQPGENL
human Fibroblast Growth Factor Receptor 1 (FGFR1), FGFR1 (gene 2260), sequence (P11362 whole entry, looked up): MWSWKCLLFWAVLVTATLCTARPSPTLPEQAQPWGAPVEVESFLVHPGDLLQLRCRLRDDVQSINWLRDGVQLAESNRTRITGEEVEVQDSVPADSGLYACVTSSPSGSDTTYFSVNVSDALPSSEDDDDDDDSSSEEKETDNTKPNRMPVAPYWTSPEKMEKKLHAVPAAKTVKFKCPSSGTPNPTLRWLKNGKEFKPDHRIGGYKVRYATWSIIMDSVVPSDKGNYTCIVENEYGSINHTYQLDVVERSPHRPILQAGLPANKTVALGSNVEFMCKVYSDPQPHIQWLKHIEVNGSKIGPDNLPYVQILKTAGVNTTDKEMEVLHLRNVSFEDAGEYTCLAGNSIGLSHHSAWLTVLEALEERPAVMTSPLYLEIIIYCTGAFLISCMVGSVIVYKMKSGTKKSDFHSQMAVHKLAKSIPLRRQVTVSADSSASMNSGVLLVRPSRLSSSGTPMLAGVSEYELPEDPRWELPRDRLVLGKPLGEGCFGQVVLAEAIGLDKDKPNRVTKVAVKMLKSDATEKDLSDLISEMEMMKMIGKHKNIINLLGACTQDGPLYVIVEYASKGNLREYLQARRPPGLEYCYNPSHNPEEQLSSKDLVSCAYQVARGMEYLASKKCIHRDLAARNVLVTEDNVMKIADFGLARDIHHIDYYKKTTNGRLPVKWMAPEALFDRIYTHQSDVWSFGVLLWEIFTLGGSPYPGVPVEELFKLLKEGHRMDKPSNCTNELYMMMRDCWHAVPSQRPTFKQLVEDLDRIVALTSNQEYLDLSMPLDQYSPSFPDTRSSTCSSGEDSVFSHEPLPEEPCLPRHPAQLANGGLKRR

As to `CC(=O)[O][Hg][c]1ccccc1`, the figures for the concentration at half-maximal activity (AC50) in assay [1], in assay [2] and in assay [3] were 9.71 µM (active), 33.4 µM (active) and 9.74 µM (active), respectively.

Regarding `ClC1(Cl)C2(Cl)C3(Cl)C4(Cl)C(Cl)(Cl)C5(Cl)C3(Cl)C1(Cl)C5(Cl)C24Cl` (configuration not stated), in assay [1], the call was inactive.

Take `O=C(O)C(Cl)(Cl)Cl`: the compound was classed as inactive in assay [4].

As for `NC(=O)O`, in assay [5], the compound was called inactive.

With `O=[N+]([O-])c1ccc(O)c([N+](=O)[O-])c1`, the result in assay [3] was inactive.

These data come from PubChem BioAssay (EPA / NIEHS).
